PubChem BioAssay (NCATS)
Where “and” joins values, the source holds several entries; their conditions need not be identical. Identical values can stand only once. Results filed as inconclusive are left out. Calls of active or inactive are those of the source. Unless noted, calls follow the shape of the dose curve; as a rule, active = well fitted curve in the direction sought with a large enough effect; inconclusive = small, poorly fitted or top-dose-only effect, or another doubt; inactive = no such curve, though single readings can be large; an effect the other way counts as inactive or inconclusive.

What was measured:
[1] = P-glycoprotein substrates identified in KB-8-5-11 adenocarcinoma cell line, qHTS therapeutic library screen (AID 1346987); also: nearly all actives have a fitted effect of over 65% in size; also: potency is read from the fitted curve at half-maximal effect
Outline: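 Human cervical adenocarcinoma KB-8-5-11 cells, selected in colchicine to over-express P-gp and assayed without it, were exposed for 72 h to titrated compounds. An ATP-based luminescent viability signal gave AC50.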

[2] = Primary qHTS for inhibitors of nuclear receptor binding SET domain protein 2 (NSD2) in an isogenic RCH-ACV NSD2 p.E1099K mutant (9B) (AID 1645876); also: potency is read from the fitted curve at half-maximal effect; nearly all actives have a fitted effect of over 70% in size
[3] = Primary qHTS for inhibitors of nuclear receptor binding SET domain protein 2 (NSD2) in an RCH-ACV wild type WT cells (2C) (AID 1645877); also: potency is read from the fitted curve at half-maximal effect; nearly all actives have a fitted effect of over 70% in size
[4] = molecular target: Glutathione peroxidase 1 (Homo sapiens) (UniProt P07203); assay: Primary qHTS Assay for Inhibitors of Recombinant Selenoprotein Glutathione Peroxidase 1 (GPX1) (AID 1845191); also: nearly all actives have a fitted effect of over 65% in size
Outline: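 GPX1 10 nM, GR 100 nM, GSH 1 mM, NADPH 0.5 mM, CHP 0.5 mM (final). 30-min cpd preincubation, RT. Ex340/Em450 read t=0, t=15 min.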

[5] = qHTS drug screen for cell cycle checkpoint inhibitors in PARPi-resistant BRCA-mutant ovarian cancer cell lines. (AID 1963452; calls by dose curve); details: PEO1/OlaR viability, CellTiter-Glo luminescence, 96 h, stronger effect = lower value
Outline: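 PEO1, PEO4 and PEO1/OlaR ovarian cancer cells, 600 per well, exposed 96 h at 37C to a dilution series. Viability read by CellTiter-Glo luminescence, normalized to DMSO and empty wells; activity summarized as Z-AUC.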

[6] = qHTS assay to identify inhibitors of the type 1 interferon - major histocompatibility complex class I in skeletal muscle: Counter screen cell viability and HiBit confirmation (AID 1347412); details: iHSKM muscle cells + IFN-b, HiBiT or CellTiter-Glo, 24 h, at 45.9 µM (top of the series); also: % is scaled to controls: 0 for no effect and ±100 for the full control effect; nearly all actives have a fitted effect of over 60% in size
Outline: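 HLA-B*08:01–HiBiT knock-in immortalized human myoblasts (C25cl48) stimulated with 4.0 ng/ml human IFN-beta and dosed with compound in a 12-point 1:3 titration (top final 46 uM). After 24 hrs at 37 C, HiBiT lytic luminescence or CellTiter Glo ATP read out.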

[7] = molecular target: Phospholipid hydroperoxide glutathione peroxidase GPX4 (Homo sapiens) (UniProt P36969); assay: Primary qHTS Assay for Inhibitors of Recombinant Selenoprotein Glutathione Peroxidase 4 (GPX4) (AID 1845192); details: outcome: dose series up to 50 µM unless noted; also: % is scaled to controls: 0 for no effect and ±100 for the full control effect; nearly all actives have a fitted effect of over 65% in size
Outline: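 qHTS, GR-coupled: GPX4 200 nM + cpd 30 min RT → GSH 1 mM, NADPH 0.5 mM, GR 100 nM → CHP 0.5 mM start; fluor 340/450 at t0 and t15 min; no-enzyme wells as control.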

[8] = qHTS Assay for Identifying Gametocytocidal Compounds (AID 743244);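 also: % is scaled to controls: 0 for no effect and ±100 for the full control effect; actives lower the fluorescent signal which means gametocytes are killed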; details: P. falciparum 3D7 stage III-V gametocytes, alamarBlue, 72 h; max response: stronger effect = lower value
Outline: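 Late gametocytes (III–V), P. falciparum 3D7; 72 h drug, then 24 h alamarBlue; resazurin reduction read by fluorescence.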

[9] = measured here: PEO1 parental Z-AUC

Chain of Glutathione peroxidase 1 (Homo sapiens) (P07203 whole entry, looked up): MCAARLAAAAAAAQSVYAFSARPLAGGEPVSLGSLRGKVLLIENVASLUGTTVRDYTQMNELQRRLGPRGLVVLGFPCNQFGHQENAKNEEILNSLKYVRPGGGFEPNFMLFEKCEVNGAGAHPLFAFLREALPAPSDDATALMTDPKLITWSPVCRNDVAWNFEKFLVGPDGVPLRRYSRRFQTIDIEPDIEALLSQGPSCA
Chain of Phospholipid hydroperoxide glutathione peroxidase GPX4 (Homo sapiens) (P36969 whole entry, looked up): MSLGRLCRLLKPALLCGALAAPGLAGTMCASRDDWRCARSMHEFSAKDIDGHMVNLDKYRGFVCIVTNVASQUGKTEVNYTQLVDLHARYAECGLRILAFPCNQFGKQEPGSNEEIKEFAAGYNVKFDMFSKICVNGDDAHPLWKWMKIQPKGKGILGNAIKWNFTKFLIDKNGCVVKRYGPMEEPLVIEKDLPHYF

For `C[C@@H](Nc1cc(F)cc(F)c1)c1cc(C(=O)N(C)C)cc2c(=O)cc(N3CCOCC3)oc12`, the Potency [1] was “inactive”, the Potency [2] was 259 nM (active) and 235 nM (active) and the Potency [3] was 411 nM (active) and 1.18 µM (active). For the same compound, the Potency [4] was “inactive”, the Z-AUC [5] was -0.864 (inactive) and the Z-AUC [5, 9] was -0.746. For the same compound, the Z-AUC ([5]; measured here: PEO4 Z-AUC) was -0.41 and the activity change, negative = inhibition ([6]; HiBiT) was -23.5% (inactive).

For `Nc1ncnc(Nc2ccc(OCc3ccccc3)c(Cl)c2)c1/C=N/OCCN1CCOCC1`, the Potency [1] was 16.4 µM (active), the Potency [2] was 16.6 µM (active) and the Potency [3] was 8.33 µM (active). The Potency [4] was “inactive”, the Potency [7] was “inactive” and the Z-AUC [5] was -0.0964 (inactive). The Z-AUC [5, 9] was 0.0883, the Z-AUC ([5]; measured here: PEO4 Z-AUC) was -0.311 and the activity change, negative = inhibition ([6]; HiBiT) was -8.78% (inactive). The activity change, negative = inhibition ([6]; Viability) was 12.2% (inactive).

For `CCCCCCC(=O)O[C@H]1CC[C@H]2[C@@H]3CCc4cc(O)ccc4[C@H]3CC[C@]12C`, the max response [8] was -2.62% (inactive), the Potency [1] was 7.31 µM (active) and the Potency [4] was “inactive”.

In the case of `COc1cc(Br)c(C[N+]2(CCOCCC3CCC4CC3C4(C)C)CCOCC2)cc1OC` (configuration not stated), the Potency [1] was “inactive”.

With `Cc1ccc(NC(=O)Nc2nnc(Sc3ncnc4cc(OCCCN5CCOCC5)ccc34)s2)cc1` the Potency [1] was “inactive”, the Potency [2] was 3.66 µM (active) and the Potency [3] was 5.17 µM (active). For the same compound, the Potency [4] was “inactive”, the Z-AUC [5] was -0.628 (inactive) and the Z-AUC [5, 9] was 0.369. For the same compound, the Z-AUC ([5]; measured here: PEO4 Z-AUC) was 0.158.

For `C=CCN(/C=C1\C(=O)OC(COC)C2(C)C1=C(O)C(=O)C1=C2C(OC(C)=O)CC2(C)C(=O)CCC12)CC=C` (configuration not stated), the Potency [1] was “inactive”, the Potency [2] was 9.2 µM (active) and the Potency [3] was 11.6 µM (active).
